Experimental data reported in PubChem BioAssay (Tox21).
Records with an inconclusive call do not appear. The source made the active and inactive calls. Calls follow the shape of the dose curve; as a rule, active = well fitted cell-killing curve with a large enough effect in the repeat runs; inconclusive = weak or mixed curves, or effect the other way; inactive = flat fitted curve, though single readings scatter.

experiment: cAMP Responsive Elements (CRE) small molecule agonists, cell-based qHTS assay: qHTS cell viability counter screen (AID 2060914); settings: CRE-bla HEK293T viability, CellTiter-Glo luminescence, 5 h; series mostly up to 92.4 µM; activity change, negative = cytotoxicity: at the top concentration; also: nearly all actives have a fitted effect of over 50% in size
Method in brief: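 In the same wells as the reporter read, viability of CRE-bla HEK 293T cells was quantified by CellTiter-Glo luminescence after a 3 h compound exposure.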
% is scaled to controls: 0 for no effect and ±100 for the full control effect.

Compound	activity change, negative = cytotoxicity	Potency
NC(=O)CCCCC(N)=O	10.1% (inactive)	
CN1C[C@H](C(=O)N[C@]2(C)O[C@@]3(O)[C@@H]4CCCN4C(=O)[C@H](Cc4ccccc4)N3C2=O)C[C@@H]2c3cccc4[nH]cc(c34)C[C@H]21	3.45% [at 42.5 µM] (inactive)	
COc1ccc(Nc2ccccc2)c(C)c1		inactive
CC1(C)CC(N)CC(C)(CN)C1 (centres undefined)		inactive
CCCCCCCCCC(C)=O	1.9% (inactive)	
CN(C)CCC[C@@]1(c2ccc(F)cc2)OCc2cc(C#N)ccc21	-2.97% [at 42.5 µM] (inactive)	
CCCCCCCCCCCO		inactive
CC(=O)Nc1c(I)cc(I)c(C(=O)O)c1I	-18.2% [at 42.5 µM] (inactive)	
CC(O)CN(CCCN(C)C)CCCN(C)C (centres undefined)	3.15% (inactive)	
CCCCCCC(C)(C)C(=O)O	7.83% (inactive)	
CCCCCCCCCCCCCCCCC	-1.87% (inactive)	
CCOc1ccccc1OCC	21.4% (inactive)	
O=C(O)C[C@H](NC(=O)OCc1ccccc1)C(=O)O	-3.11% (inactive)	
O=C1OC2(c3ccc(O)cc3Oc3cc(O)ccc32)c2ccccc21	6.83% (inactive)	
